Our source for the growth inhibition values is PubChem BioAssay (NCI).

The nature of assay [1]: NCI Yeast Anticancer Drug Screen. Data for the rad50 strain (AID 155).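 Note: 0% = growth of vehicle-only cultures of the same strain.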 As to conditions: S. cerevisiae rad50 strain growth inhibition; at 50.0 µM; stronger effect = higher value. The procedure, abridged: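 Inhibition values express reduced yeast growth in compound-treated cultures relative to vehicle-treated controls.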
The nature of assay [2]: NCI Yeast Anticancer Drug Screen. Data for the mec2-1 strain (AID 157). The note with it: S. cerevisiae mec2-1 strain, at 50.0 µM, stronger effect = higher value. The procedure, abridged: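 Cells of the genetically defined mec2-1 yeast strain are incubated with test compound. Inhibition of growth is calculated against vehicle-treated controls.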
The nature of assay [3]: NCI Yeast Anticancer Drug Screen. Data for the sgs1 mgt1 strain (AID 161).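 Note: 0% = growth of cultures given vehicle only.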 As to conditions: S. cerevisiae sgs1 mgt1 strain, at 50.0 µM, stronger effect = higher value. The procedure, abridged: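 Inhibition of yeast growth, normalised to vehicle-treated controls, is reported for a strain bearing genetic alterations in DNA damage repair.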
Assay [4] is described as follows: NCI Yeast Anticancer Drug Screen. Data for the cln2 rad14 strain (AID 165).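 Note: 0% = growth equal to vehicle treated cultures.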 As to conditions: S. cerevisiae cln2 rad14 strain, at 50.0 µM, stronger effect = higher value. The procedure, abridged: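 The screen exposed genetically defined yeast (cln2 rad14) to test compounds and scored growth inhibition relative to vehicle-treated controls.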
Assay [5] is described as follows: NCI Yeast Anticancer Drug Screen. Data for the bub3 strain (AID 167). The note with it: S. cerevisiae bub3 mutant strain, at 50.0 µM, stronger effect = higher value. The procedure, abridged: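 Steps: expose the mutant yeast strain to compound; grow alongside vehicle-treated cultures; measure growth; express inhibition against the vehicle cultures.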
Assay [6] is described as follows: NCI Yeast Anticancer Drug Screen. Data for the mlh1 rad18 strain (AID 175). The note with it: S. cerevisiae mlh1 rad18 strain growth inhibition; at 50.0 µM; stronger effect = higher value. The procedure, abridged: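 Compound-treated yeast growth, normalised to vehicle controls. Strain bears defined DNA repair mutations.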

About 79,000 compounds went through this panel and 15% of them were active in at least one assay; those are over-represented in the sample as a whole. Unmarked numbers belong to inactive results. Calls of active or inactive are those of the source. Cut-off read from the data, not from the text of the source: active = growth inhibition above about 70%; inactive = the rest. Where a SMILES comes first, the peptide text is derived from it. [ ]: non-standard residue; d: D form. The star is where a group is joined. ξ: configuration not given here. X15 = COc1ccc(C(N*)c2ccc(OC)cc2)cc1; NMeF = CN[C@@H](Cc1ccccc1)C(=O)O; NMeD = CN[C@@H](CC(=O)O)C(=O)O; NMeV = CN[C@H](C(=O)O)C(C)C; ξNMeV = CNC(C(=O)O)C(C)C; Boc = CC(C)(C)OC(=O)*; ξNMeA = CNC(C)C(=O)O; ξV = CC(C)C(N)C(=O)O

As for `COc1ccc(C(NC(=O)C[C@@H](C(=O)N(C)C(C)C(=O)O)N(C)C(=O)[C@@H]2CCCN2C(=O)[C@H](C(C)C)N(C)C(=O)C(C(C)C)N(C)C(=O)[C@H](Cc2ccccc2)N(C)C(=O)C(NC(=O)OC(C)(C)C)C(C)C)c2ccc(OC)cc2)cc1` (stereo not given in full) (Boc-[ξV][NMeF][ξNMeV][NMeV]P[NMeD](X15)[ξNMeA]-OH), the growth inhibition was -30.5% in assay [1]; -23.9% in assay [2]; -20.9% in assay [3]; -7.45% in assay [4]; -6.25% in assay [5]; -31.4% in assay [6].

In the case of `CN(C)CC(Oc1ccccc1)C(=O)c1ccccc1` (stereo not given), the growth inhibition in assay [1] is -3.2%; in assay [2] it was -10.2%; in assay [3] it was 29.8%; in assay [4], -26.3%; in assay [5] it was -16.9%; in assay [6] it was -5.15%.

With `CCCCCCCOCC(=O)O`, the growth inhibition in assay [1] was 10%; in assay [2], -5.8%; in assay [3] it was 3.6%; in assay [4], -30.2%; in assay [5], 1.25%; in assay [6] it was 17.6%.

As for `CCc1c(C)nc2[nH]ncn2c1=O`, the growth inhibition in assay [1] was 10.8%; in assay [2], -2.1%; in assay [3], 11.1%; in assay [4], -2.25%; in assay [5], 7.25%; in assay [6] it was 6.7%.

Consider `COc1ccc(C(c2cc3c(cc2O)OCO3)N2CCCCC2)c(OC)c1` (stereo not given), for which the growth inhibition in assay [1] was -31.2%; in assay [2], -13.1%; in assay [3], -12.2%; in assay [4] it was -22.4%; in assay [5], -2.15%; in assay [6], -6.95%.

For the molecule `C1OC1CO[C@H]1CO[C@H]2[C@@H]1OC[C@@H]2OCC1CO1` (stereo not given in full), the growth inhibition in assay [1] is -9.35%; in assay [2], -2.4%; in assay [3] it was 8.05%; in assay [4], -30.5%; in assay [5], 18.1%; in assay [6], 2.25%.

Consider `CCCCSc1n[nH]c(=O)nc1N`, for which the growth inhibition in assay [1] is -5.5%; in assay [2] it was -7.95%; in assay [3], -3.1%; in assay [4] it was -11.3%; in assay [5], -11.6%; in assay [6], 3.9%.

For `c1ccc(COC2C3COC(O3)C(OCc3ccccc3)C2OCc2ccccc2)cc1` (stereo not given), the growth inhibition in assay [1] is 11.7%; in assay [2] it was -1.7%; in assay [3], 26.4%; in assay [4], 3.2%; in assay [5], 17.7%; in assay [6], 22.4%.

Consider `CCNCC1COc2ccccc2O1` (stereo not given), for which the growth inhibition in assay [1] was -0.3%; in assay [2], 3%; in assay [3], -7%; in assay [4] it was -15.8%; in assay [5] it was -4.8%; in assay [6] it was -1%.

For the molecule `Cc1ccc(N=C(N)NC#N)cc1`, the growth inhibition was -11.9% in assay [1]; -46% in assay [2]; -27.1% in assay [3]; 16.6% in assay [4]; -34% in assay [5]; -7.75% in assay [6].

For the molecule `C[N+]1(CC[N+]2(C)CCCC2c2cccnc2)CCCC1c1cccnc1` (stereo not given), the growth inhibition is 6.15% in assay [1]; -0.2% in assay [2]; -16.9% in assay [3]; -34.5% in assay [4]; 28% in assay [5]; 19.9% in assay [6].

Regarding `CC12C(=O)OC3CCC1CC32` (stereo not given), the growth inhibition in assay [1] is 10.8%; in assay [2], 7.1%; in assay [3] it was -5.85%; in assay [4], -26.6%; in assay [5], 6.65%; in assay [6], 2.95%.

Consider `O=C(/C=C/c1ccc(O)cc1)c1cc(O)cc(O)c1`, for which the growth inhibition is 16.9% in assay [1]; 5.05% in assay [2]; 2% in assay [3]; -8.95% in assay [4]; -4.1% in assay [5]; 13.8% in assay [6].

With `CC12CCCC1C1CC=C3CC(SC4CCC5(C)C(=CCC6C7CCCC7(C)CCC65)C4)CCC3(C)C1CC2` (stereo not given), the growth inhibition in assay [1] is -2.05%; in assay [2] it was -0.25%; in assay [3] it was -21.5%; in assay [4], -37.9%; in assay [5], -17.6%; in assay [6] it was -21.6%.

For `O=[N+]([O-])c1cc(F)cc(F)c1Nc1ccccc1`, the growth inhibition is 2.85% in assay [1]; -11.4% in assay [2]; 2.2% in assay [3]; 3.1% in assay [4]; 0.5% in assay [5]; 17.6% in assay [6].

For the molecule `CCCCCCC1C=CC(CCCCCCCC(=O)O)C(/C=C/CCCCCCCC(=O)O)C1CCCCCC` (stereo not given), the growth inhibition in assay [1] was -10.7%; in assay [2], -10.8%; in assay [3], -10.3%; in assay [4] it was 21%; in assay [5], -25%; in assay [6] it was 6.85%.

As to `C#CC(CC(C)CC(C)(C)C)N(C)C` (stereo not given), the growth inhibition was 39% in assay [1]; 22.8% in assay [2]; 16.2% in assay [3]; 17.8% in assay [4]; 3.8% in assay [5]; 31.3% in assay [6].

`CC(=O)OC1CCC2(C)C3C/C(=N\O)C4(C)C(C(C)OC(C)=O)CCC4C3CCC2(C)C1` (stereo not given): the growth inhibition in assay [1] is 95.3% (active); in assay [2], 96.7% (active); in assay [3] it was 96% (active); in assay [4], 91.8% (active); in assay [5], 93.2% (active); in assay [6], 95.9% (active).

For the molecule `COC(=O)c1nc(N)nc(C(=O)OC)c1C(=O)c1ccco1`, the growth inhibition in assay [1] was 3.95%; in assay [2], -4.25%; in assay [3] it was 30.3%; in assay [4], -3.7%; in assay [5], 1.55%; in assay [6], 26.5%.

As to `C=Cc1c(C)c(C)c(C=C)c(C)c1C`, the growth inhibition in assay [1] was -3.85%; in assay [2], 6.65%; in assay [3], -8.2%; in assay [4], 4.75%; in assay [5], -10.2%; in assay [6] it was -17.3%.
